Measured values published in PubChem BioAssay AID686971 (National Center for Advancing Translational Sciences (NCATS), 2013).
The whole screen tested about 360,000 compounds, of which about 7,500 (2.1%) were called active. Another 8% or so got no clear call; they are omitted. Calls follow the shape of the dose curve; as a rule, active = well fitted cell-killing curve with a large enough effect; inconclusive = small, poorly fitted or top-dose-only effect, or effect the other way, or another doubt; inactive = no such curve, though single readings can be large or run the other way. The entries come from a sample that favours actives as a whole. A call without a number means that no potency is given here.

Experiment: qHTS for induction of synthetic lethality in tumor cells producing 2HG: qHTS for the HT-1080-IDH1KD cell line
Details: HT-1080 IDH1 knockdown viability, ATP luminescence, 48 h; series mostly up to 46.1 µM
Procedure, shortened: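 Cytotoxicity counter-line: IDH1KD HT-1080, 48 h, CellTiter-Glo. Curves classed by r2, magnitude and activity.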
Potency is read from the fitted curve at half-maximal effect.

SMILES | Potency | activity, negative = toxicity
COc1ccc(/C=C(\NC(=O)c2ccc(OC)c(OC)c2)C(=O)NCCc2c[nH]c3ccccc23)cc1 | inactive | –
Cc1sc2nc(-c3ccccc3F)oc(=O)c2c1C | inactive | –
CC[n+]1cc(C)ccc1/C=C/c1ccc(N(C)C)cc1 | 7.31 µM (active) | –
CC(C)CC1C(=O)N(Cc2cn(Cc3ccco3)nn2)CCS(=O)(=O)N1Cc1ccc(-c2ccc(Cl)c(Cl)c2)cc1 (stereo unspecified) | 18.4 µM (active) | –
COc1cccc(NC(=O)CN(C)C(=O)c2cc(Cl)nc3ccccc23)c1 | inactive | –
CNC[C@H]1OCc2cnnn2CCCC(=O)N([C@H](C)CO)C[C@@H]1C | inactive | –
N#Cc1ccc(-c2ccc3nccn3c2)cc1 | inactive | –
CC(=O)N(Cc1cc(=O)[nH]c2ccccc12)c1ccc(C)cc1C | inactive | –
CC(=O)Nc1ccc(Nc2cc(C)nc(Nc3ccc(NC(C)=O)cc3)n2)cc1 | inactive | –
COc1cccc(C(O)c2ncc(-c3ccc4ccccc4c3)[nH]2)c1 (stereo unspecified) | inactive | –
Cc1ccccc1OCC(=O)Nc1ccc(N2CCN(C(=O)C(C)C)CC2)c(Cl)c1 | 13 µM (active) | –
CN(C)c1cccc(NC(=O)c2ccc(-c3ccc(F)c(F)c3)c3ccoc23)c1 | inactive | –
OCCc1ccc(NCCc2ccco2)cc1 | inactive | –
COc1ccc2sc(-c3ccc(N(C)C)cc3)c(-c3ccc4cc[nH]c4c3)c2c1 | inactive | –
NC(c1ccccc1)c1csc(NC(=O)Nc2cccc(C(F)(F)F)c2)n1 (stereo unspecified) | inactive | –
O=C(Nc1cccc(C(=O)O)c1)/C(=C\c1ccccc1)NC(=O)c1ccc(Br)o1 | inactive | –
COc1ccc(OC)c(Cc2cnc3nc(N)nc(N)c3c2C)c1 | 0.0103 µM (active) | –
COc1ccc(Nc2cc(Sc3ccc(OC)cc3)ncn2)cc1 | inactive | –
CC1=C(C(=O)N2CCOCC2)CC(CC(=O)NCCCN(C)C)C(=O)N1Cc1ccc(C(C)(C)C)cc1 (stereo unspecified) | inactive | –
CN(c1ccccc1)S(=O)(=O)c1ccc(Cl)c(C(=O)OCC(=O)NCc2ccco2)c1 | inactive | –
O=C1NC[C@H](CCCCN2C[C@H](Cc3ccc(O)cc3)N(CCc3ccccc3)C(=O)C2=O)N(CCc2ccccc2)C1=O | inactive | –
COc1cccc(OCCOc2cccc(/C=N/n3cnnc3)c2)c1 | inactive | –
COc1ccc(CCNCc2c(-c3ccccc3)n(C)c3ccccc23)cc1 | 14.6 µM (active) | –
O=[N+]([O-])c1ccccc1/C=C/CN1CCC(O)CC1 | inactive | –
Cc1cc(NC(=O)CCC(=O)N(c2ccccc2)C(C(=O)NC2CCCC2)c2ccncc2)no1 (stereo unspecified) | inactive | –
O=C(CCC(=O)Nc1ccccc1)N/N=C/c1ccccc1F | inactive | –

SMILES | Potency | activity, negative = toxicity
COc1ccc(NC(=O)C(Br)C(C)C)cc1 (stereo unspecified) | inactive | –
COc1ccccc1CN1CCN(C(c2ccccc2)c2ccccc2)CC1 | inactive | –
Cc1cc(OCc2ccc(C(=O)Nc3ccc(C(=O)O)cc3)o2)ccc1Cl | 23.1 µM (active) | –
O=C(O)CSc1nnc(-c2ccc3c(c2)OCO3)n1-c1ccccc1 | inactive | –
COC(=O)Cc1ccc(OC2(C)CCN(Cc3ccc4c(c3)OCCO4)C2)cc1 (stereo unspecified) | inactive | –
CNc1cc(-c2c(OC)cccc2OC)ncn1 | inactive | –
CCOC(=O)[C@]12CCCC=C1N(CCC1=CCCCC1)C(=O)[C@H](CC(=O)N1CCSCC1)C2 | inactive | –
C[C@@H]1CN([C@H](C)CO)C(=O)CCCn2nncc2CO[C@@H]1CN(C)S(=O)(=O)c1cccc(C#N)c1 | inactive | –
O=C1C(=O)N(c2ccccc2)C(c2ccccc2)C1c1ccccc1 (stereo unspecified) | inactive | –
CC(=NNC(N)=O)C1CC2CCC1CC2 (stereo unspecified) | inactive | –
O=C(OCc1cn([C@H]2C[C@H](c3ccccc3)N(C(=O)c3cccs3)C[C@@H]2O)nn1)c1ccccc1 | inactive | –
C=CC(=O)OCCOCCOCCOCCOC(=O)C=C | 23.1 µM (active) | –
CC(C)CCOc1ccc(C(=O)Nc2cc(S(=O)(=O)N3CCOCC3)ccc2N2CCOCC2)cc1 | inactive | –
Nc1nc(Nc2ccccc2F)nc(NC2CCCCC2)c1[N+](=O)[O-] | 18.4 µM (active) | –
Cc1nc(-c2ccc(Cl)cc2)sc1C(=O)NN | 10.3 µM (active) | –
O=C(CSc1nc2cccc(F)c2c(=O)n1-c1ccccc1)Nc1ccc2c(c1)CCC2 | inactive | –
COc1ccc(CN2C(=O)C(CC(=O)NCc3cccc4ccccc34)CC(C(=O)N3CCOCC3)=C2C)cc1 (stereo unspecified) | inactive | –
CS(=O)(=O)N1CCCCC1c1cc(C(=O)NCc2ccccc2)no1 (stereo unspecified) | inactive | –
Cc1ccccc1NC(=O)Cc1nc(COC(=O)c2ccc(C(F)(F)F)cc2)cs1 | inactive | –
O=C(NNC(=O)c1ccccc1O)c1ccccc1O | 9.2 µM (active) | –
CC(=O)Nc1ccc(NC(=O)COC(=O)c2ccccc2C(=O)c2ccccc2)cc1 | inactive | –
CC1Cc2[nH][nH]c(=O)c2C(C2CC2)O1 (stereo unspecified) | inactive | –
CCNC(=O)C1(C)CCCN(C(=O)c2ccc3ccccc3n2)C1 (stereo unspecified) | inactive | –
CC1(C)CN(CCc2ccccc2)C(=O)[C@H]1CC(=O)Nc1ccc(Br)cc1 | inactive | –
CC1(c2cccc(Br)c2)NC(=O)N(CC(=O)NCCC2=CCCCC2)C1=O (stereo unspecified) | inactive | –
COCCCn1c(=O)/c(=C/c2ccccc2OC(C)C)s/c1=C(\C#N)C(=O)Nc1ccc(C(=O)O)cc1 | inactive | –

SMILES | Potency | activity, negative = toxicity
Cc1ccc(NC(=O)COC(=O)CN2CCSC2=O)cc1F | inactive | –
COc1cc(C=NNC(=O)c2cccnc2)ccc1OC(=O)c1ccccc1F | inactive | –
CCOC(=O)/C(=N\Nc1cc(Cl)ccc1Cl)N1CCN(C)CC1 | 20.6 µM (active) | –
COc1cccc(/C=N/Nc2ccc(S(=O)(=O)Nc3ccccc3C(=O)O)cc2[N+](=O)[O-])c1O | inactive | –
CC(C)CN1CCC1(C)C(=O)Nc1ccc(OC(F)F)cc1 (stereo unspecified) | inactive | –
O=C(COC(=O)/C=C/c1ccc(Cl)cc1)NC1CCS(=O)(=O)C1 (stereo unspecified) | inactive | –
Cc1nc2nc(CSc3nc4ccccc4s3)cc(=O)n2[nH]1 | inactive | –
COCCNc1nc(NCc2ccc(NC(C)=O)cc2)c2sccc2n1 | inactive | –
COc1cc2nc(Cl)nc(NC3CC3)c2cc1OC | inactive | –
CN(C)S(=O)(=O)Oc1ccccc1C(=O)Nc1ccccc1Cl | inactive | –
O=c1[nH]c(N2CCN(Cc3ccc4c(c3)OCO4)CC2)nc2c1CCCC2 | inactive | –
CC(=O)N1CCN(Cc2cc(=O)oc3cc(C)ccc23)CC1 | inactive | –
CCCCCc1c(-c2ccc(OC)c(OC)c2)ncn1CCc1ccccc1OC | 10.3 µM (active) | –
O=C1CC[C@@H](C(=O)N2CSC[C@@H]2C(=O)Nc2ccc(C(F)(F)F)cc2)N1 | inactive | –
COc1cc(C(O)c2nc(-c3cnn(C)c3)cs2)ccc1F (stereo unspecified) | inactive | –
Cn1c(CCN2CCN(c3ccccn3)CC2)nc2cc(NS(=O)(=O)c3ccc(F)cc3)ccc21 | inactive | –
O=C(CCc1ccc(O)cc1)NN=Cc1cc(Br)ccc1O | 16.4 µM (active) | –
CC(C)(C)c1ccc(C(=O)NCCn2c(N)c(C#N)c3nc4ccccc4nc32)cc1 | 16.4 µM (active) | –
CC(C)NC(=O)Nc1ccc2c(c1)C(=O)N([C@H](C)CO)C[C@H](C)[C@@H](CN(C)Cc1ccc(C(F)(F)F)cc1)OCCCC[C@@H](C)O2 | inactive | –
Cc1ccc(NC(=O)c2cccs2)cc1S(=O)(=O)N(C)C | inactive | –
O=NN(CCCl)C(=O)NCCc1cccc[n+]1[O-] | inactive | –
O=C(NCc1ccccc1)C1c2ccccc2OCC(=O)N1C1CC1 (stereo unspecified) | inactive | –
CCC(=O)N1CCN(c2ccccc2NC(=O)COc2cccc(C)c2C)CC1 | inactive | –
COc1cccc(C(NC(C)=O)c2nc(-c3cnc4ccccc4c3)cs2)c1 (stereo unspecified) | inactive | –
Cc1csc(=O)n1CCC(=O)OCC(=O)Nc1ccc(N2CCOCC2)cc1 | inactive | –
COc1ccc(S(=O)(=O)N2CCC(C(=O)NCc3ccco3)CC2)cc1C | inactive | –

SMILES | Potency | activity, negative = toxicity
Cc1ccc2nc(Nc3ccccc3O)nc(-c3ccccc3)c2c1 | – | -0.715% [at 9.24 µM] (inactive)
Oc1ccccc1-c1cc(-c2ccc(Cl)cc2)n[nH]1 | 16.4 µM (active) | –
COc1ccc(C(=O)N2CC3(C)CC2CC(C)(C)C3)cc1OC (stereo unspecified) | inactive | –
Cc1ccccc1NC(=O)NCC1CCN(Cc2cccc(Cl)c2)CC1 | inactive | –
COC(=O)[C@@]1(Cc2ccc(F)cc2)[C@H]2c3cc(C(=O)N4CCCC4)n(Cc4ccc(OC(F)(F)F)cc4)c3C[C@H]2CN1C(=O)c1ccccc1 | 23.1 µM (active) | –
Oc1ccc(/C=N/Nc2nc(-c3ccccc3F)nc3ccccc23)c(O)c1 | 11.6 µM (active) | –
O=C(/C=C/c1ccc(N2CCOCC2)cc1)c1ccccc1 | inactive | –
Cc1nc(N2CCOCC2)sc1C(=O)NN | inactive | –
C/C(=N\Nc1ccc(Cl)nn1)c1ccccc1O | 3.26 µM (active) | –
CCOc1ccc(CCN2C(=O)c3cccnc3C2=O)cc1OCC | inactive | –
CC1(C(=O)Nc2cccnc2)Cc2c(-c3ccccc3)ccnc2O1 (stereo unspecified) | inactive | –
COc1ccc(NC(=O)COC(=O)C2COc3ccccc3O2)cc1 (stereo unspecified) | inactive | –
O=C(CN1C(=O)NC2(CCc3ccccc32)C1=O)NC1CCCCC1 (stereo unspecified) | inactive | –
CCOC(=O)C1CCN(CCC(=O)Nc2cccc(C)c2)CC1 | inactive | –
CSc1nc2ccc(NC(=O)c3c(F)cccc3F)cc2s1 | inactive | –
COc1cccc(OCC(=O)NCCS(=O)(=O)N2CCN(c3ccccc3)CC2)c1 | inactive | –
CC1CN(C(=O)CCC(=O)NC2CCN(Cc3ccccc3)CC2)c2ccccc2O1 (stereo unspecified) | inactive | –
OCCCNc1nccc(-c2cc(Nc3cccc(Cl)c3)ncn2)n1 | inactive | –
COC(=O)C1C(=O)c2c([nH]c(C(=O)OCCSC)c2C)CC1C (stereo unspecified) | inactive | –
COC(=O)CSC1=C(C#N)C(c2ccccc2OC)C(C(=O)OC)C(=O)N1 (stereo unspecified) | inactive | –
Cc1cccc(CS(=O)(=O)c2ncc(Cl)c(C(=O)Nc3ccc(F)cc3)n2)c1 | 16.4 µM (active) | –
O=C(NCc1ccccc1)C(c1ccc(F)cc1)N1CCN(C(=O)C2CCCO2)CC1 (stereo unspecified) | inactive | –
C[C@H](CO)N1C[C@H](C)[C@@H](CN(C)C(=O)C2CCCCC2)OCc2cnnn2CCCC1=O | inactive | –
